B1: TGTT (dsDNA)
DNA 1: GCTATCTAGTGCTCAGTACGCACTGTGTTAGGAAACTTCTGGCAGGACCAGGTCATGAGATCGGAAGAGCACACGTCTGAACTCCAGTCA
DNA 2: TGACTGGAGTTCAGACGTGTGCTCTTCCGATCTCATGACCTGGTCCTGCCAGAAGTTTCCTAACACAGTGCGTACTGAGCACTAGATAGC
RNA: AAUUUCUACUCUUGUAGAUAGGAAACUUCUGGCAGGACC
B2: ATAG (dsDNA)
DNA 1: GCTATCTAGTGCTCAGTACGCACTGATAGAGGAAACTTCTGGCAGGACCAGGTCATGAGATCGGAAGAGCACACGTCTGAACTCCAGTCA
DNA 2: TGACTGGAGTTCAGACGTGTGCTCTTCCGATCTCATGACCTGGTCCTGCCAGAAGTTTCCTCTATCAGTGCGTACTGAGCACTAGATAGC
RNA: AAUUUCUACUCUUGUAGAUAGGAAACUUCUGGCAGGACC
B3: TTAT (dsDNA)
DNA 1: GCTATCTAGTGCTCAGTACGCACTGTTATAGGAAACTTCTGGCAGGACCAGGTCATGAGATCGGAAGAGCACACGTCTGAACTCCAGTCA
DNA 2: TGACTGGAGTTCAGACGTGTGCTCTTCCGATCTCATGACCTGGTCCTGCCAGAAGTTTCCTATAACAGTGCGTACTGAGCACTAGATAGC
RNA: AAUUUCUACUCUUGUAGAUAGGAAACUUCUGGCAGGACC
B4: TTGG (dsDNA)
DNA 1: GCTATCTAGTGCTCAGTACGCACTGTTGGAGGAAACTTCTGGCAGGACCAGGTCATGAGATCGGAAGAGCACACGTCTGAACTCCAGTCA
DNA 2: TGACTGGAGTTCAGACGTGTGCTCTTCCGATCTCATGACCTGGTCCTGCCAGAAGTTTCCTCCAACAGTGCGTACTGAGCACTAGATAGC
RNA: AAUUUCUACUCUUGUAGAUAGGAAACUUCUGGCAGGACC
B5: ACCT (dsDNA)
DNA 1: GCTATCTAGTGCTCAGTACGCACTGACCTAGGAAACTTCTGGCAGGACCAGGTCATGAGATCGGAAGAGCACACGTCTGAACTCCAGTCA
DNA 2: TGACTGGAGTTCAGACGTGTGCTCTTCCGATCTCATGACCTGGTCCTGCCAGAAGTTTCCTAGGTCAGTGCGTACTGAGCACTAGATAGC
RNA: AAUUUCUACUCUUGUAGAUAGGAAACUUCUGGCAGGACC
B6: ATAT (dsDNA)
DNA 1: GCTATCTAGTGCTCAGTACGCACTGATATAGGAAACTTCTGGCAGGACCAGGTCATGAGATCGGAAGAGCACACGTCTGAACTCCAGTCA
DNA 2: TGACTGGAGTTCAGACGTGTGCTCTTCCGATCTCATGACCTGGTCCTGCCAGAAGTTTCCTATATCAGTGCGTACTGAGCACTAGATAGC
RNA: AAUUUCUACUCUUGUAGAUAGGAAACUUCUGGCAGGACC
B7: TTGT (dsDNA)
DNA 1: GCTATCTAGTGCTCAGTACGCACTGTTGTAGGAAACTTCTGGCAGGACCAGGTCATGAGATCGGAAGAGCACACGTCTGAACTCCAGTCA
DNA 2: TGACTGGAGTTCAGACGTGTGCTCTTCCGATCTCATGACCTGGTCCTGCCAGAAGTTTCCTACAACAGTGCGTACTGAGCACTAGATAGC
RNA: AAUUUCUACUCUUGUAGAUAGGAAACUUCUGGCAGGACC
B8: ATCA (dsDNA)
DNA 1: GCTATCTAGTGCTCAGTACGCACTGATCAAGGAAACTTCTGGCAGGACCAGGTCATGAGATCGGAAGAGCACACGTCTGAACTCCAGTCA
DNA 2: TGACTGGAGTTCAGACGTGTGCTCTTCCGATCTCATGACCTGGTCCTGCCAGAAGTTTCCTTGATCAGTGCGTACTGAGCACTAGATAGC
RNA: AAUUUCUACUCUUGUAGAUAGGAAACUUCUGGCAGGACC
B9: TTAG (dsDNA)
DNA 1: GCTATCTAGTGCTCAGTACGCACTGTTAGAGGAAACTTCTGGCAGGACCAGGTCATGAGATCGGAAGAGCACACGTCTGAACTCCAGTCA
DNA 2: TGACTGGAGTTCAGACGTGTGCTCTTCCGATCTCATGACCTGGTCCTGCCAGAAGTTTCCTCTAACAGTGCGTACTGAGCACTAGATAGC
RNA: AAUUUCUACUCUUGUAGAUAGGAAACUUCUGGCAGGACC
B10: AGGG (dsDNA)
DNA 1: GCTATCTAGTGCTCAGTACGCACTGAGGGAGGAAACTTCTGGCAGGACCAGGTCATGAGATCGGAAGAGCACACGTCTGAACTCCAGTCA
DNA 2: TGACTGGAGTTCAGACGTGTGCTCTTCCGATCTCATGACCTGGTCCTGCCAGAAGTTTCCTCCCTCAGTGCGTACTGAGCACTAGATAGC
RNA: AAUUUCUACUCUUGUAGAUAGGAAACUUCUGGCAGGACC
B11: TTCG (dsDNA)
DNA 1: GCTATCTAGTGCTCAGTACGCACTGTTCGAGGAAACTTCTGGCAGGACCAGGTCATGAGATCGGAAGAGCACACGTCTGAACTCCAGTCA
DNA 2: TGACTGGAGTTCAGACGTGTGCTCTTCCGATCTCATGACCTGGTCCTGCCAGAAGTTTCCTCGAACAGTGCGTACTGAGCACTAGATAGC
RNA: AAUUUCUACUCUUGUAGAUAGGAAACUUCUGGCAGGACC
B12: AATG (dsDNA)
DNA 1: GCTATCTAGTGCTCAGTACGCACTGAATGAGGAAACTTCTGGCAGGACCAGGTCATGAGATCGGAAGAGCACACGTCTGAACTCCAGTCA
DNA 2: TGACTGGAGTTCAGACGTGTGCTCTTCCGATCTCATGACCTGGTCCTGCCAGAAGTTTCCTCATTCAGTGCGTACTGAGCACTAGATAGC
RNA: AAUUUCUACUCUUGUAGAUAGGAAACUUCUGGCAGGACC
B13: ACAT (dsDNA)
DNA 1: GCTATCTAGTGCTCAGTACGCACTGACATAGGAAACTTCTGGCAGGACCAGGTCATGAGATCGGAAGAGCACACGTCTGAACTCCAGTCA
DNA 2: TGACTGGAGTTCAGACGTGTGCTCTTCCGATCTCATGACCTGGTCCTGCCAGAAGTTTCCTATGTCAGTGCGTACTGAGCACTAGATAGC
RNA: AAUUUCUACUCUUGUAGAUAGGAAACUUCUGGCAGGACC
B14: ACCA (dsDNA)
DNA 1: GCTATCTAGTGCTCAGTACGCACTGACCAAGGAAACTTCTGGCAGGACCAGGTCATGAGATCGGAAGAGCACACGTCTGAACTCCAGTCA
DNA 2: TGACTGGAGTTCAGACGTGTGCTCTTCCGATCTCATGACCTGGTCCTGCCAGAAGTTTCCTTGGTCAGTGCGTACTGAGCACTAGATAGC
RNA: AAUUUCUACUCUUGUAGAUAGGAAACUUCUGGCAGGACC
B15: AAAT (dsDNA)
DNA 1: GCTATCTAGTGCTCAGTACGCACTGAAATAGGAAACTTCTGGCAGGACCAGGTCATGAGATCGGAAGAGCACACGTCTGAACTCCAGTCA
DNA 2: TGACTGGAGTTCAGACGTGTGCTCTTCCGATCTCATGACCTGGTCCTGCCAGAAGTTTCCTATTTCAGTGCGTACTGAGCACTAGATAGC
RNA: AAUUUCUACUCUUGUAGAUAGGAAACUUCUGGCAGGACC

These binders were tested against dAsCas12a Ultra (Acidaminococcus sp., UniProt U2UMQ6 1-1307, M537R;F870L;D908A;E993A;D1235A) (assay: Spec-seq (native PAGE EMSA with sequencing of bound and unbound); 25 mM Tris-HCl pH 7.4, 150 mM KCl, 5 mM MgCl2, 10% glycerol, 1 mM DTT, 40 ng/uL salmon sperm DNA; 400 nM Cas12a, 480 nM crRNA, 50 nM library, 37 C 1 h; native PAGE at room temperature; high values mean tight binding). Details: protein: recombinant.

Binder	binding signal [lnKA]
B1	-7.9
B3	-8.23
B4	-7.84
B7	-7.79
B9	-8.15
B11	-6.85

The binders below were run against dAsCas12a E174R (Acidaminococcus sp., UniProt U2UMQ6 1-1307, E174R;D908A;E993A;D1235A) in the same assay as above. Details: protein: recombinant.

Binder	binding signal [lnKA]
B1	-8.41
B2	-8.88
B3	-8.07
B4	-8.2
B5	-8.9
B6	-8.59
B7	-7.77
B8	-8.4
B9	-8.42
B10	-8.84
B11	-7.11
B12	-8.3
B13	-8.97
B14	-8.92
B15	-8.92

Each binder was assayed against dAsCas12a S542R (Acidaminococcus sp., UniProt U2UMQ6 1-1307, S542R;D908A;E993A;D1235A) in the same assay as above. Details: protein: recombinant.

Binder	binding signal [lnKA]
B1	-7.82
B2	-8.31
B3	-7.55
B4	-7.64
B5	-7.8
B6	-8.38
B7	-7.47
B8	-5.58
B9	-7.46
B10	-8.44
B11	-3.01
B12	-8.21
B13	-8.62
B14	-6.94
B15	-8.45

These binders were tested against d-enCas12a (Acidaminococcus sp., UniProt U2UMQ6 1-1307, E174R;S542R;K548R;D908A;E993A;D1235A) in the same assay as above. Details: protein: recombinant.

Binder	binding signal [lnKA]
B1	-3.23
B2	-5.6
B3	-4.53
B4	-5.22
B5	-5.41
B6	-5.63
B7	-4.47
B8	-1.74
B9	-4.03
B10	-5.86
B11	-1.14
B12	-3.79
B13	-5.81
B14	-4.21
B15	-5.69

These binders were tested against d-enCas12a-Ultra (Acidaminococcus sp., UniProt U2UMQ6 1-1307, E174R;S542R;K548R;M537R;F870L;D908A;E993A;D1235A) in the same assay as above. Details: protein: recombinant.

Binder	binding signal [lnKA]
B1	-0.889
B2	-3.31
B3	-2.12
B4	-2.4
B5	-2.23
B6	-3.33
B7	-1.69
B8	-0.402
B9	-1.65
B10	-3.51
B11	-0.323
B12	-1.81
B13	-3.49
B14	-0.992
B15	-3.07

What follows are binders tested against dAsCas12a K548R (Acidaminococcus sp., UniProt U2UMQ6 1-1307, K548R;D908A;E993A;D1235A) in the same assay as above. Details: protein: recombinant.

Binder	binding signal [lnKA]
B11	-8.63

Reference: publication PMC8222333, “AsCas12a ultra nuclease facilitates the rapid generation of therapeutic cell medicines”
